In the library only some 7.9% were active in any assay of this set; here they are far more common.
MCF10A rereplic = inducers of DNA re-replication in MCF 10A breast cells; MCF 10A DNA re-replication, Hoechst nuclear intensity, 48 h; Potency, µM (doses to about 46.1 µM), inactives show at the top dose activity, positive = re-replication, hits mostly activators; actives 2.9% (n = 350,000); note: % of control where 0% means no effect; nearly all actives have a fitted effect of over 50% in size
SW480 rereplic = inducers of DNA re-replication in SW480 colon cancer cells; SW480 DNA re-replication, Hoechst DNA content imaging, 48 h; actives 1.8% (n = 340,000); AID 624297; Potency, µM (series often up to 46.1 µM), without a hit: at the top dose re-replication activation, actives largely listed as activators; note: % of control where 0% means no effect; nearly all actives have a fitted effect of over 55% in size
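Image-based read-out: total Hoechst fluorescence of nuclei (405 nm excitation, 500-530 nm emission), with hits raising the fraction of high-intensity nuclei. SW480 colon cells incubated 48 hr with compounds at 37 C.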
KB-V1 cytotox = KB-V1 MDR subline cytotoxicity | Potency, µM (series often up to 46.1 µM), actives largely listed as cytotoxic | actives 3.4% (n = 400,000) | AID 1347076 | KB-V1 MDR cells viability, CellTiter-Glo, 72 h; note: % is set by controls: 0 for no effect and ±100 for the full control effect; nearly all actives have a fitted effect of over 60% in size
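Cytotoxicity via CellTiter-Glo luminescence after 72 h compound exposure at 37 degrees C. Cells: drug-selected KB-V1 line, DMEM phenol-red free plus 10% FBS. Compounds tested at multiple concentrations; normalized data fitted to concentration-effect curves.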
HT1080 IDH1KD tx = HT-1080 IDH1 knockdown cell toxicity (counter line); Potency, µM (titrated, usually from 46.1 µM), for inactives: at the highest dose activity, negative = toxicity, most hits filed as cytotoxic; HT-1080 IDH1 knockdown viability, ATP luminescence, 48 h; actives 2% (n = 360,000);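 note: 0% = DMSO wells and -100% = cell-free medium wells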
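In this qHTS, HT-1080 cells depleted of IDH1 are exposed for 48 h at 37 °C to compound titrations. Toxicity is scored from CellTiter-Glo luminescence, with DMSO as full viability and medium alone as none.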
KB-3-1 cytotox = KB-3-1 parental cell cytotoxicity; KB-3-1 viability, CellTiter-Glo ATP luminescence, 72 h; Potency, µM (doses to about 46.1 µM), most hits filed as cytotoxic; actives 1.4% (n = 400,000); AID 1347075; note: % is set by controls: 0 for no effect and ±100 for the full control effect; nearly all actives have a fitted effect of over 60% in size
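Cytotoxicity measured as CellTiter-Glo luminescence after 72 h at 37 C. Compound titrations were pinned onto drug-naive KB-3-1 parental adenocarcinoma cells grown in DMEM with 10% FBS, and normalized data fitted to concentration-response curves.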
HT1080NT lethal = kills 2HG-producing HT-1080-NT fibrosarcoma cells. actives 1.6% (n = 360,000). HT-1080-NT fibrosarcoma viability, CellTiter-Glo ATP luminescence, 48 h. AID 686970. Potency, µM (highest dose often 46.1 µM), without a hit: at the highest dose activity, negative = less viability, usual class: cytotoxic;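 note: NT is the 2HG producing partner of a matched IDH1 knockdown line; 0% = DMSO-treated cells and -100% = media-only wells without cells; nearly all actives have a fitted effect of over 55% in size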
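HT-1080-NT fibrosarcoma cells (2HG-overproducing), 750 cells/well in RPMI with 5% FBS, dosed after 2 h and incubated 48 h at 37C. CellTiter-Glo luminescence normalized to DMSO and no-cell wells; concentration-response curves fitted and classed.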
The depositor's hits bear a star; i = inactive; ? = inconclusive; / = not tested or not shown; ! = not active in a repeat; [ ] = remark or other dose. Calls come from the whole dose curve; as a rule, active = well fitted curve in the direction sought with a large enough effect; inconclusive = small, poorly fitted or top-dose-only effect, or another doubt; inactive = no such curve, though single readings can be large; an effect the other way counts as inactive or inconclusive. Potency is the fitted concentration of half-maximal effect.

SMILES | MCF10A rereplic | SW480 rereplic | KB-V1 cytotox | HT1080 IDH1KD tx | KB-3-1 cytotox | HT1080NT lethal
CN1CCCN(c2ncnc3scc(-c4ccc(F)cc4)c23)CC1 | -0.6% | -23.8% | i | -1.1% | i | 3.1%
O=C(N/N=C/c1cccc2ccccc12)c1n[nH]c2c1CCCC2 | ? | 5.8µM* | 2.59µM* | 1.46µM* | 4.11µM* | 1.46µM*
CC(OC(=O)c1cccc(O)c1)C(=O)N(C)Cc1ccccc1 (configuration not stated) | 11.5% | 15.9% | ? | 16.1% | i | 0.7%
COc1ccc(Nc2c(C)cccc2C)cc1 | ? | 0.7% | i | 5.1% | i | 6.8%
COc1cc(C(=O)N/N=C(\Cc2ncc[nH]2)c2ccccc2)cc(OC)c1OC | 18.4µM* | ? | ? | 4.61µM* | ? | 9.2µM*
Cc1ccc(C#N)c(SCc2ccccc2[N+](=O)[O-])n1 | -6.7% | -7.7% | i | -8.9% | i | 2.1%
Cc1ccc(CNC(=O)C(=O)NCC2OCCCN2S(=O)(=O)c2cccs2)cc1 (configuration not stated) | 0.4% | 19.1% | i | -8.8% | i | 0.1%
CC(=O)c1c(C)[nH]c(C(=O)OCC(=O)Nc2ccc(Cl)cc2[N+](=O)[O-])c1C | 4.2% | -11.2% | ? | -27.4% | i | 18.4µM*
Clc1cccc(Cc2c(-c3ccco3)nc3ccc(Br)cn23)c1 | / | / | i | 16.4µM* | i | ?
Nc1ccc(C#Cc2ccc3c(=O)c4ccccc4oc3c2)cc1 | ? | 16.4µM* | ? | -15.5% | i | -1.3%
O=C(NCCCO)/C(=C/c1ccco1)NC(=O)c1ccc(Br)o1 | -2.9% | -12.6% | i | 9.8% | i | 5.9%
CCN(CC)S(=O)(=O)c1ccc2[nH]c(=O)cc(C(=O)NCC3CCCO3)c2c1 (configuration not stated) | ? | ? | i | 0.5% | i | 2.0%
CCc1ccc2oc(-c3ccc(OC)cc3)cc(=Nc3cccc(C(=O)O)c3)c2c1 | 23.1µM* | 24.8% | i | -19.6% | i | -3.8%
COc1ccc(-c2nnc(NC(=O)c3ccc(S(=O)(=O)N4COCC4(C)C)cc3)o2)cc1 | 18.1%[9.22 µM] | ? | ? | 8.2µM* | ? | ?
COc1ccc2c(c1)c(CC(=O)OCC(=O)N(C)C)c(C)n2C(=O)c1ccc(Cl)cc1 | ? | 7.0% | ? | -21.4% | i | -24.8%
Cc1ccc(NS(=O)(=O)c2ccc(OCC(=O)Nc3cccc([N+](=O)[O-])c3)c(C)c2)cc1 | ? | 14.0% | i | 12.6µM* | i | ?
O=C(CCl)N(c1ccccc1)c1ccccc1 | ? | 21.9% | ? | 5.17µM* | ? | 6.51µM*
COc1ccc(NC(=O)c2ccc3c(c2)c(C)c(C)n3Cc2ccc(F)cc2)cc1 | / | / | 8.2µM* | / | 11.6µM* | /
CC[C@]12c3[nH]c4cc(-c5ccco5)ccc4c3CCN1C(=O)[C@@H](CC(=O)NCc1cccc(C(F)(F)F)c1)C[C@@H]2C(=O)N1CCN(C(=O)C2CC2)CC1 | 2.5% | -2.7%[9.22 µM] | i | ? | ? | -25.6%
Cn1c(SCC(=O)N2CCN(Cc3ccccc3)CC2)nnc1-c1ccncc1 | -0.6% | 0.5% | i | -2.0% | i | 6.5%
CN1OC[C@@H]2CN(C(=S)NCCc3ccccc3)[C@H](c3ccccc3Br)C[C@@H]21 | / | / | i | ? | i | -17.4%
C=CCn1c(=N)c(C#N)cc2c(=O)n3ccccc3nc21 | ? | ? | i | 5.8% | i | 8.1%
O=C(CN1C(=O)C2(OCCO2)c2cc(Br)ccc21)NO | -0.9% | 4.9% | i | ? | i | ?
CCN(CC)C(=O)CSc1nnc(-c2cc3ccccc3cc2O)n1CC | -0.5% | -1.3% | 2.91µM* | -19.6% | 3.26µM* | -23.2%
COC(=O)C1=C(CS(=O)(=O)c2ccccc2)NC(=O)NC1c1ccc(O)cc1 (configuration not stated) | 5.0% | 16.0% | ? | 7.1% | i | 1.2%
SMILES | MCF10A rereplic | SW480 rereplic | KB-V1 cytotox | HT1080 IDH1KD tx | KB-3-1 cytotox | HT1080NT lethal
O=C(Nc1cccc(C(F)(F)F)c1)Oc1ccc(Cl)c2cccnc12 | -1.0% | ? | i | 14.6µM* | ? | 16.4µM*
COc1ccccc1-c1cc(C(=O)Nc2cccnc2)no1 | ? | 0.517µM* | ? | 0.251µM* | 0.164µM* | 0.316µM*
O=C(Nc1ccc(S(=O)(=O)NCc2cccnc2)cc1)c1ccccc1Cl | 20.4% | 1.5% | i | -8.6% | i | 0.7%
COc1cc(SC#N)ccc1N=Cc1c(C)[nH]n(-c2ccc(Cl)cc2)c1=O | 3.6% | 2.0% | i | -9.3% | ? | -14.6%
COc1ccc(O)c(C2=Nc3ccccc3N=C(c3ccco3)C2)c1 | 12.9% | -7.3% | i | ? | i | -21.3%
C=C1C(=O)C=C[C@]2(C)C[C@@H]3OC(=O)[C@](C)(O)[C@H]3C[C@@H]12 | 6.51µM* | ? | ? | ? | ? | ?
COc1ccc(CCNC(=O)Nc2nc(C(N)CCc3ccccc3)cs2)cc1OC (configuration not stated) | / | / | i | ? | i | 16.4µM*
CN(C)c1cc[n+](CC(=O)Nc2ccc(OC(F)F)cc2)cc1 | -8.2% | -8.8% | i | ? | 4.11µM* | -20.4%
CCOC(=O)C1=CN(Cc2cccc(F)c2)S(=O)(=O)NC1c1ccccc1 (configuration not stated) | -3.7% | -16.8% | i | -6.3% | i | -2.6%
CCOc1ccc(-c2cnc3n2CCC3)cc1 | 9.1% | 9.2µM* | ? | -1.0% | ? | -1.6%
O=C(COc1ccc(-n2cnnn2)cc1)Nc1ccc(Br)cc1F | 6.8% | 0.8% | i | 4.5% | i | 8.9%
Clc1ccc(CNC2CCN(Cc3ccccc3)CC2)cc1 | 1.3% | -2.5% | i | ? | i | -25.6%
Cn1c(/C(C#N)=C/C2CC=CCC2)nc2ccccc21 (configuration not stated) | -2.0% | -9.0% | i | ? | i | ?
O=C(NCc1cccnc1)/C(=C\c1ccc(-c2ccc(Cl)c(Cl)c2)o1)S(=O)(=O)c1ccccc1 | 6.51µM* | ? | 4.11µM* | ? | i | ?
CN(C)CCNC(=O)c1cccc2nc3cccc(F)c3nc12 | ? | 21.6% | ? | 7.31µM* | 4.11µM* | ?
C#CCn1c(/C=C/c2ccc(Cl)cc2)nc2ccccc21 | / | / | i | / | i | /
Cc1cc(C)c(C#N)c(SCc2cn3c(C)cccc3n2)n1 | -4.6% | / | 18.4µM* | 0.6% | i | 6.9%
Cc1nn(-c2ccc(F)cc2)c(Cl)c1/C=C1\C(=O)Nc2ccccc21 | 8.2µM* | ? | 13µM* | 5.17µM* | ? | ?
O=C(CNc1n[nH]c(=O)[nH]c1=O)N/N=C/c1cccnc1 | 3.2% | -3.4% | i | -0.3% | i | -5.1%
